The results in this text go back to paper PMC11006913.

Common to all, as to assay: PBM; 200 nM protein, PBS
Holding throughout (conditions): dsDNA, one strand shown

Test [1] concerns the target HOXB9 (Homo sapiens, UniProt P17482 171-250, T197M).
Test [2] deals with HOXA7 (Homo sapiens, UniProt P31268 116-202).
For test [3], the target named is PRRX1 (Homo sapiens, UniProt P54821 80-166, F113S).
The target of test [4] is HOXB6 (Homo sapiens, UniProt P17509 132-218, K202E).
Test [5] deals with HOXA4 (Homo sapiens, UniProt Q00056 201-287, R217L).
Sequence of HOXA4 (Homo sapiens, UniProt Q00056 201-287, R217L) (Q00056 201-287 R217L): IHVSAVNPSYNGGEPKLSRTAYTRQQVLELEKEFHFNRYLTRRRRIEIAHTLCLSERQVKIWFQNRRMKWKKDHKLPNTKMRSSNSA
Test [6] addresses MSX2 (Homo sapiens, UniProt P35548 130-214, R199I).
The target in test [7] is HOXA7 (Homo sapiens, UniProt P31268 116-202, W177C).
Sequence of HOXA7 (Homo sapiens, UniProt P31268 116-202, W177C) (P31268 116-202 W177C): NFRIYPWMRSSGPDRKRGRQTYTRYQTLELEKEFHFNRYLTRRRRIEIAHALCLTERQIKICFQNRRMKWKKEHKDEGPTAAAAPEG
Test [8] addresses HOXA4 (Homo sapiens, UniProt Q00056 201-287, W262F).
The target of test [9] is HOXB6 (Homo sapiens, UniProt P17509 132-218).
Sequence of HOXB6 (Homo sapiens, UniProt P17509 132-218) (P17509 132-218): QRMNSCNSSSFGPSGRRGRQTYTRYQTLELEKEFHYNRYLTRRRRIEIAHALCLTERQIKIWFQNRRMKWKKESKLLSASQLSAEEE
For test [10], the target named is ALX4 (Homo sapiens, UniProt Q9H161 200-286).
Sequence of ALX4 (Homo sapiens, UniProt Q9H161 200-286) (Q9H161 200-286): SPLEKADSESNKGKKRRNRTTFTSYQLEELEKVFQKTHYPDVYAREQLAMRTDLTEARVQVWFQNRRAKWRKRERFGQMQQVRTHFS
The target in test [11] is ALX4 (Homo sapiens, UniProt Q9H161 200-286, Q225E).
Sequence of ALX4 (Homo sapiens, UniProt Q9H161 200-286, Q225E) (Q9H161 200-286 Q225E): as the sequence (Q9H161 200-286) above, with Q26E counted along it
For test [12], the target named is HOXB9 (Homo sapiens, UniProt P17482 171-250).
Sequence of HOXB9 (Homo sapiens, UniProt P17482 171-250) (P17482 171-250): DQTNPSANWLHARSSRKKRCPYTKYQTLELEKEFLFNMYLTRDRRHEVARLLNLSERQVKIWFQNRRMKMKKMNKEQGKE
The target in test [13] is HOXB9 (Homo sapiens, UniProt P17482 171-250, R186Q).
Sequence of HOXB9 (Homo sapiens, UniProt P17482 171-250, R186Q) (P17482 171-250 R186Q): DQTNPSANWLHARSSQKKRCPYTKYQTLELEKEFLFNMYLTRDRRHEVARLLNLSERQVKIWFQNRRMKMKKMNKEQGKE
For a further test, the target named is T1, NKX2-6 (Homo sapiens, UniProt A6NCS4 118-204, R150C).
T1 sequence: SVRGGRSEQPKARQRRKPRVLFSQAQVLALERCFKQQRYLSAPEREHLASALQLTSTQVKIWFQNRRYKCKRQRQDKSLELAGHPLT

For test [14], the target named is PRRX1 (Homo sapiens, UniProt P54821 80-166).
Sequence of PRRX1 (Homo sapiens, UniProt P54821 80-166) (P54821 80-166): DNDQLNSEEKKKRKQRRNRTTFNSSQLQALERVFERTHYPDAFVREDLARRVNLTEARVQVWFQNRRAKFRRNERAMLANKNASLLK
The target of test [15] is HOXC9 (Homo sapiens, UniProt P31274 178-260, K195R).
Sequence of HOXC9 (Homo sapiens, UniProt P31274 178-260, K195R) (P31274 178-260 K195R): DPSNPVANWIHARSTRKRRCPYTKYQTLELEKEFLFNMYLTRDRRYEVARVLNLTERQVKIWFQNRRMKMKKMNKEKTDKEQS
Test [16] addresses HOXC9 (Homo sapiens, UniProt P31274 178-260).
Test [17] concerns the target HOXC9 (Homo sapiens, UniProt P31274 178-260, R193K).
Test [18] concerns the target PROP1 (Homo sapiens, UniProt O75360 56-141).
For test [19], the target named is PROP1 (Homo sapiens, UniProt O75360 56-141, R99H).
Sequence of PROP1 (Homo sapiens, UniProt O75360 56-141, R99H) (O75360 56-141 R99H): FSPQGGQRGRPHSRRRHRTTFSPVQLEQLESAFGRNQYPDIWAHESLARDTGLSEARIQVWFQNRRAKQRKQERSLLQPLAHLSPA
The target of test [20] is HOXC9 (Homo sapiens, UniProt P31274 178-260, R222W).
Sequence of HOXC9 (Homo sapiens, UniProt P31274 178-260, R222W) (P31274 178-260 R222W): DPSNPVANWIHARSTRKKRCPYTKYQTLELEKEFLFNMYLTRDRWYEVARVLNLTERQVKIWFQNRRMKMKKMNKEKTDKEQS
For test [21], the target named is PROP1 (Homo sapiens, UniProt O75360 56-141, F88S).
Sequence of PROP1 (Homo sapiens, UniProt O75360 56-141, F88S) (O75360 56-141 F88S): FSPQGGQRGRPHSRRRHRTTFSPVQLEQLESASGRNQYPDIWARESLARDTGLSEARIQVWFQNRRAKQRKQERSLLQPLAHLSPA
For test [22], the target named is HOXD13 (Homo sapiens, UniProt P35453 263-343, T313R).
Sequence of HOXD13 (Homo sapiens, UniProt P35453 263-343, T313R) (P35453 263-343 T313R): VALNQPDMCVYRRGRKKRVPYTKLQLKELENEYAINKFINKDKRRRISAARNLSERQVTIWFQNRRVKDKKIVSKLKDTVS
Test [23] has as its target HOXD13 (Homo sapiens, UniProt P35453 263-343).
For test [24], the target named is MSX2 (Homo sapiens, UniProt P35548 130-214).
Sequence of MSX2 (Homo sapiens, UniProt P35548 130-214) (P35548 130-214): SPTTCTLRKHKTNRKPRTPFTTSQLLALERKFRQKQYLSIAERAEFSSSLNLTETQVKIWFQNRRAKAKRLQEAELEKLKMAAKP
The target in test [25] is HOXD13 (Homo sapiens, UniProt P35453 263-343, T313A).
Sequence of HOXD13 (Homo sapiens, UniProt P35453 263-343, T313A) (P35453 263-343 T313A): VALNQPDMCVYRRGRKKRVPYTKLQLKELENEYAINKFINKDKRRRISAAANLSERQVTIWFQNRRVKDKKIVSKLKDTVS
Test [26] concerns the target MSX2 (Homo sapiens, UniProt P35548 130-214, F161Y).
Test [27] addresses HOXC10 (Homo sapiens, UniProt Q9NYD6 254-340).
Test [28] deals with HOXC10 (Homo sapiens, UniProt Q9NYD6 254-340, K271E).
Sequence of HOXC10 (Homo sapiens, UniProt Q9NYD6 254-340, K271E) (Q9NYD6 254-340 K271E): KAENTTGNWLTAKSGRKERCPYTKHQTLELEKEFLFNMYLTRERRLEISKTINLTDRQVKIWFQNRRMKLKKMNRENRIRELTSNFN

Sequence of HOXB9 (Homo sapiens, UniProt P17482 171-250, T197M) (P17482 171-250 T197M): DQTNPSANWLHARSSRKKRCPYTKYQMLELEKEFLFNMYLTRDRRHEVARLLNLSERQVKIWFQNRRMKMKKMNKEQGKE
Sequence of PRRX1 (Homo sapiens, UniProt P54821 80-166, F113S) (P54821 80-166 F113S): as the sequence (P54821 80-166) above, with F34S counted along it
Sequence of HOXB6 (Homo sapiens, UniProt P17509 132-218, K202E) (P17509 132-218 K202E): as the sequence (P17509 132-218) above, with K71E counted along it
Sequence of MSX2 (Homo sapiens, UniProt P35548 130-214, R199I) (P35548 130-214 R199I): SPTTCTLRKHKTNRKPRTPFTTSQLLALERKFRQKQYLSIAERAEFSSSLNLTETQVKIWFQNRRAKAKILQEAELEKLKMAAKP
Sequence of PROP1 (Homo sapiens, UniProt O75360 56-141) (O75360 56-141): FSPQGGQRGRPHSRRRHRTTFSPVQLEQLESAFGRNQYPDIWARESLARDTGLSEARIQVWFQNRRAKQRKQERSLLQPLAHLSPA
Sequence of HOXC10 (Homo sapiens, UniProt Q9NYD6 254-340) (Q9NYD6 254-340): as the sequence (Q9NYD6 254-340 K271E) above, with E18K counted along it
Sequence of MSX2 (Homo sapiens, UniProt P35548 130-214, F161Y) (P35548 130-214 F161Y): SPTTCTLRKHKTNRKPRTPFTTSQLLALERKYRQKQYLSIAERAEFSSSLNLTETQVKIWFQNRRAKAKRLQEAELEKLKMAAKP
Sequence of HOXA4 (Homo sapiens, UniProt Q00056 201-287, W262F) (Q00056 201-287 W262F): as the sequence (Q00056 201-287 R217L) above, with L17R, W62F counted along it
Sequence of HOXC9 (Homo sapiens, UniProt P31274 178-260) (P31274 178-260): as the sequence (P31274 178-260 R222W) above, with W45R counted along it
Sequence of HOXC9 (Homo sapiens, UniProt P31274 178-260, R193K) (P31274 178-260 R193K): as the sequence (P31274 178-260 R222W) above, with R16K, W45R counted along it
Sequence of HOXD13 (Homo sapiens, UniProt P35453 263-343) (P35453 263-343): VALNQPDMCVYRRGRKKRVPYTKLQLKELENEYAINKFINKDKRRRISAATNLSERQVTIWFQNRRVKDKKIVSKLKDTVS
Sequence of HOXA7 (Homo sapiens, UniProt P31268 116-202) (P31268 116-202): as the sequence (P31268 116-202 W177C) above, with C62W counted along it

AATTACCA: the binding signal was 10.1 upbm affinity estimate (log intensity, higher = more binding, comparable within an allelic series) with HOXB9 [1]; 11.2 upbm affinity estimate (log intensity, higher = more binding, comparable within an allelic series) with HOXA7 [2]; 11.1 upbm affinity estimate (log intensity, higher = more binding, comparable within an allelic series) with PRRX1 [3]; 9.98 upbm affinity estimate (log intensity, higher = more binding, comparable within an allelic series) with HOXB6 [4]; 11.9 upbm affinity estimate (log intensity, higher = more binding, comparable within an allelic series) with HOXA4 [5]; 12.2 upbm affinity estimate (log intensity, higher = more binding, comparable within an allelic series) in the test with MSX2 [6]. Besides, the binding signal was 8.87 upbm affinity estimate (log intensity, higher = more binding, comparable within an allelic series) with HOXA7 [7]; 11.4 upbm affinity estimate (log intensity, higher = more binding, comparable within an allelic series) in the test with HOXA4 [8]; 11.7 upbm affinity estimate (log intensity, higher = more binding, comparable within an allelic series) with HOXB6 [9].
On to GGAGCCAC, for which the binding signal with HOXB9 [1] was 8.39 upbm affinity estimate (log intensity, higher = more binding, comparable within an allelic series); with ALX4 [10], 8.24 upbm affinity estimate (log intensity, higher = more binding, comparable within an allelic series); with ALX4 [11], 8.19 upbm affinity estimate (log intensity, higher = more binding, comparable within an allelic series); with HOXB9 [12], 8.65 upbm affinity estimate (log intensity, higher = more binding, comparable within an allelic series); with HOXB9 [13] it was 8.65 upbm affinity estimate (log intensity, higher = more binding, comparable within an allelic series).
Regarding AGGCCTGG, the binding signal in the test with HOXB9 [1] was 8.45 upbm affinity estimate (log intensity, higher = more binding, comparable within an allelic series); with HOXB6 [4], 8.94 upbm affinity estimate (log intensity, higher = more binding, comparable within an allelic series); with HOXB9 [12], 8.43 upbm affinity estimate (log intensity, higher = more binding, comparable within an allelic series); in the test with NKX2-6 it was 9.48 upbm affinity estimate (log intensity, higher = more binding, comparable within an allelic series); with HOXB9 [13], 8.44 upbm affinity estimate (log intensity, higher = more binding, comparable within an allelic series); in the test with HOXB6 [9], 8.97 upbm affinity estimate (log intensity, higher = more binding, comparable within an allelic series).
Take GCCGGAGC: the binding signal with HOXB9 [1] was 8.56 upbm affinity estimate (log intensity, higher = more binding, comparable within an allelic series); in the test with PRRX1 [3], 9.3 upbm affinity estimate (log intensity, higher = more binding, comparable within an allelic series); with HOXB9 [12], 8.68 upbm affinity estimate (log intensity, higher = more binding, comparable within an allelic series); with HOXB9 [13], 8.69 upbm affinity estimate (log intensity, higher = more binding, comparable within an allelic series); with PRRX1 [14] it was 9.61 upbm affinity estimate (log intensity, higher = more binding, comparable within an allelic series).
As to GCCTTCCC, the binding signal with HOXB9 [1] is 8.39 upbm affinity estimate (log intensity, higher = more binding, comparable within an allelic series); in the test with HOXC9 [15] it was 9.49 upbm affinity estimate (log intensity, higher = more binding, comparable within an allelic series); with HOXB9 [12], 8.31 upbm affinity estimate (log intensity, higher = more binding, comparable within an allelic series); in the test with HOXC9 [16] it was 9.55 upbm affinity estimate (log intensity, higher = more binding, comparable within an allelic series); with HOXC9 [17] it was 9.63 upbm affinity estimate (log intensity, higher = more binding, comparable within an allelic series); in the test with PROP1 [18] it was 6.64 upbm affinity estimate (log intensity, higher = more binding, comparable within an allelic series). Moreover, the binding signal with PROP1 [19] is 6.59 upbm affinity estimate (log intensity, higher = more binding, comparable within an allelic series); with HOXB9 [13], 8.38 upbm affinity estimate (log intensity, higher = more binding, comparable within an allelic series); with HOXC9 [20] it was 9.61 upbm affinity estimate (log intensity, higher = more binding, comparable within an allelic series); with PROP1 [21], 6.59 upbm affinity estimate (log intensity, higher = more binding, comparable within an allelic series).
Take ACCGGCAG: the binding signal in the test with HOXB9 [1] is 8.5 upbm affinity estimate (log intensity, higher = more binding, comparable within an allelic series); in the test with PRRX1 [3] it was 9.27 upbm affinity estimate (log intensity, higher = more binding, comparable within an allelic series); with HOXB9 [12] it was 8.43 upbm affinity estimate (log intensity, higher = more binding, comparable within an allelic series); with MSX2 [6], 9.63 upbm affinity estimate (log intensity, higher = more binding, comparable within an allelic series); with HOXD13 [22], 9.44 upbm affinity estimate (log intensity, higher = more binding, comparable within an allelic series); with HOXD13 [23] it was 9.57 upbm affinity estimate (log intensity, higher = more binding, comparable within an allelic series). In addition, the binding signal was 9.62 upbm affinity estimate (log intensity, higher = more binding, comparable within an allelic series) with MSX2 [24]; 9.67 upbm affinity estimate (log intensity, higher = more binding, comparable within an allelic series) with HOXD13 [25]; 8.48 upbm affinity estimate (log intensity, higher = more binding, comparable within an allelic series) in the test with HOXB9 [13]; 9.59 upbm affinity estimate (log intensity, higher = more binding, comparable within an allelic series) in the test with MSX2 [26]; 9.41 upbm affinity estimate (log intensity, higher = more binding, comparable within an allelic series) with PRRX1 [14].
Turning to AGTCGTTA, the binding signal was 10 upbm affinity estimate (log intensity, higher = more binding, comparable within an allelic series) with HOXB9 [1]; 12.2 upbm affinity estimate (log intensity, higher = more binding, comparable within an allelic series) with HOXC10 [27]; 12.1 upbm affinity estimate (log intensity, higher = more binding, comparable within an allelic series) with HOXC10 [28].
